Assay results from PubChem BioAssay AID1851 (National Center for Advancing Translational Sciences (NCATS), 2009).
Where “and” joins values, the source holds several entries; their conditions need not be identical. Identical values can stand only once. Out of some 16,000 compounds screened, about 5,800 (36%) were called active. Inconclusive results (about 23%) are left out. Some of the results follow. A number with no mark means an inactive call. Calls follow the shape of the dose curve; as a rule, active = well fitted curve in the direction sought with a large enough effect; inconclusive = small, poorly fitted or top-dose-only effect, or effect the other way; inactive = no such curve, though single readings can be large or run the other way.
% is scaled to controls: 0 for no effect and ±100 for the full control effect.

What follows are compounds tested against Cytochrome P450 2C19 (Homo sapiens) (UniProt P33261) (assay: Cytochrome panel assay with activity outcomes). Conditions: recombinant CYP, pro-luciferin dealkylation, luminescence, p450-cyp2c19; series mostly up to 57.1 µM; activity, negative = inhibition: at the top concentration.
Cytochrome P450 2C19 (Homo sapiens), sequence (P33261 whole entry, looked up): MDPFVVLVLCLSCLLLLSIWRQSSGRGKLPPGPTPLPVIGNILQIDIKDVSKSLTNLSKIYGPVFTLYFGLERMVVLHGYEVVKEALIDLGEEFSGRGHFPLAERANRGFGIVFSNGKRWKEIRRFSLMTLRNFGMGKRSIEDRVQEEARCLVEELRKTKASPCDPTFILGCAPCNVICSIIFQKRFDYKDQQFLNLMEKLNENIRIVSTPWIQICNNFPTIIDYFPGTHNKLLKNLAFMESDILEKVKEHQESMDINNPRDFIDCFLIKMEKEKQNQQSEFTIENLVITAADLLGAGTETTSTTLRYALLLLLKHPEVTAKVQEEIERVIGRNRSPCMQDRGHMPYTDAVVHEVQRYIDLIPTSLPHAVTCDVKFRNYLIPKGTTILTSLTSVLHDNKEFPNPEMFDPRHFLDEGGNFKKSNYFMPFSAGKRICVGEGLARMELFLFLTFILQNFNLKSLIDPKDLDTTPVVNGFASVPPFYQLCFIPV
Procedure: The P450 gene superfamily is involved in the metabolism and clearance of xenobiotics. This assay used various human CYP P450 isozymes to measure the dealkylation of various pro-luciferin substrates to luciferin. The luciferin is then measured by luminescence after the addition of a luciferase detection reagent. Pro-luciferin substrate concentration in the assay was equal to its KM for its CYP P450 isozyme. Inhibitors and some substrates limit the production of luciferin, and decrease measured luminescence.
NCGC Assay Protocol Summary:
1, Reagent, 2 uL, Isozyme and Pro-Luciferin
2, Library compounds, 23 nl, 40 uM to 0.24 nM dilution series
3, Controls, 23 nl, Isozyme specific inhibitor
4, Reagent, 2 uL, NADPH regeneration solution
5, Incubation time, 60 min, Isozyme specific temperature
6, Reagent, 4ul, Detection reagent
7, Incubation time, 20 min, Isozyme specific temperature
8, Detection, 1 sec, ViewLux luminescent read
The luciferase-based P450-GloTM Screening Systems were obtained from Promega (Madison, WI) for CYP 1A2 (V9770), CYP 2C9 (V9790), CYP2 C19 (V9880), CYP 2D6 (V9890), and CYP 3A4 Luciferin-PPXE (V9910) and were adapted for 1,536-well microplates and an automated protocol. The control compounds furafylline for 1A2 (F124), sulfaphenazole for CYP 2C9 (S0758), ketoconazole for CYP 2C19 (K1003), quinidine for 2D6 (Q3625), and ketoconazole for 3A4 (K1003) were purchased from Sigma Aldrich (St. Louis, MO). Recombinant P450 enzymes were obtained from baculovirus constructs expressed in insect cells (BD/Gentest).
Medium-binding white solid Kalypsys plates used. Mixtures kept on ice. 1A2: 10 nM 1A2, 100 uM Luc-ME, 100 mM KPO4; 2C9: 10 nM 2C9, 100 uM Luc-H, 25 mM KPO4; 2C19: 5 nM 2C19, 10 uM Luc-H EGE, 50 mM KPO4; 2D6: 5 nM 2D6, 30 uM Luc-ME EGE, 100 mM KPO4; 3A4: 10 nM, 25 uM Luc-PPXE. All amounts are reflected in their final concentration, working concentration is 2x.
NADPH regeneration solution: 1.3 mM NADP+, 3.3 mM glucose-6-phosphate, 3.3 mM MgCl2, 0.4 U/mL glucose-6-phosphate dehydrogenase for all isozymes, 200 mM KPO4 for 3A4. Mixture prepared at RT but kept on ice during automated run.
RT incubation in auxilliary plate hotel for 1A2, 2D6, and 3A4; 37C for 2C9 and 2C19.
Keywords: P450, CYP1A2, CYP2C19, CYP2C9, CYP2D6, CYP3A4, Luciferase, MLSMR, MLSCN, NIH Roadmap, qHTS, NCGC
With CC(C)C(NC(=O)C12CC3CC(CC(C3)C1)C2)C(=O)NC1=NCCS1 (configuration not stated) the AC50 was 10 µM (active). In the case of CC(=O)Nc1ccc(NCN2C(=O)C3C4CCC(C4)C3C2=O)cc1 (configuration not stated), the “activity, negative = inhibition” value is reported as -17.9%. With CCCn1c(-c2ccccc2)nc2c(=O)n(C)c(=O)[nH]c21 the “activity, negative = inhibition” value was -28.4%. CC1(C)OC[C@@H]2O[C@H](n3cnc4c(N)nc(Cl)nc43)[C@@H](OS(C)(=O)=O)[C@@H]2O1 was tested, and the “activity, negative = inhibition” value was 8% [at 11.4 µM]. CCOC(=O)C1=C(C)NC(C)=C(C(=O)OC)[C@H]1c1cccc([N+](=O)[O-])c1 was tested, and the AC50 was 0.251 µM (active). NS(=O)(=O)c1ccc(N=Nc2cc3ccccc3c(C(=O)O)c2O)cc1 gave an activity, negative = inhibition of -28.9% [at 11.4 µM]. CSc1ccc(Cl)c(C(=O)NCCOc2cc(C)ccc2C(C)C)c1 was tested, and the AC50 was 5.01 µM (active). For COC(=O)C/C=C\[C@@H](C)[C@@H](/C=N\O[C@@H](C)c1cn([C@H](CO)Cc2ccccc2)nn1)OC, the activity, negative = inhibition was -27.6% [at 11.4 µM] and -8.78% [at 11.4 µM]. For COc1ccc(-n2c(=O)c(-c3cccs3)nc3cnc(Nc4cccc(OC)c4)nc32)cc1, the “activity, negative = inhibition” value was -16.8%. With COc1ccc(/C=C/C(=O)Nc2nc(C)cc(C)n2)cc1OC the “activity, negative = inhibition” value was -10.2%. In the case of O=S1(=O)OC(c2ccc(O)cc2)(c2ccc(O)cc2)c2ccccc21, the activity, negative = inhibition is reported as 28.4% [at 11.4 µM]. For COc1ccc(Nc2nc(N)nc(CSc3n[nH]c(-c4ccccc4)n3)n2)cc1, the AC50 was 10 µM (active). With COC(=O)CN(c1ccc(OC)cc1)S(=O)(=O)c1c(C)noc1C the AC50 was 5.01 µM (active). CCOCC(=O)Nc1cc(C(=O)Nc2cccc(C)c2C)ccc1Cl was tested, and the “activity, negative = inhibition” value was -20.5%. CCC/C=C(\CCC)C(NS(=O)(=O)c1ccc(C(F)(F)F)cc1)c1ccc(-c2ccccc2)cc1 (configuration not stated) was tested, and the AC50 was 7.94 µM (active). With COc1ccc(COC(=O)N/N=C2/C[C@@H](O)[C@@H](O)[C@@H]3[C@@H]4C(=O)N(c5cccc(Oc6ccccc6)c5)C(=O)[C@H]4CC[C@@H]23)cc1 the “activity, negative = inhibition” value was 20.4% [at 11.4 µM]. In the case of CCCC(=O)Nc1ccc(C(=O)Nc2cc(C(F)(F)F)ccc2Cl)cc1, the AC50 is reported as 20 µM (active). For Nc1nc(SCCc2ccccc2)c2[nH]cnc2n1, the AC50 was 0.631 µM (active). C=CCNc1cnn(-c2ccc(C)cc2)c(=O)c1Cl was tested, and the AC50 was 11.2 µM (active). With CCCc1nnc(SCC(=O)O)n1/N=C/c1ccc2c(c1)OCO2 the “activity, negative = inhibition” value was -17.5%. Cc1ccn2c(NC(=O)c3ccccc3)c(-c3cccs3)nc2c1 was tested, and the AC50 was 17.8 µM (active). O=C(Oc1ccccc1)N1CCC2(CC1)CCN(c1ncccn1)CC2 was tested, and the “activity, negative = inhibition” value was -25.4%. O=C(c1ccc2nc3ccc(Cl)cc3c(=O)n2c1)N1CCOCC1 was tested, and the “activity, negative = inhibition” value was -7.4%. With CC(=O)c1[nH]c(C)c(C(C)=O)c1C the “activity, negative = inhibition” value was -10.7%. COc1cccc(CNC(=O)CCNC(=O)Cn2ccc3ccccc3c2=O)c1 was tested, and the AC50 was “inactive”. For Cc1ccc(SCc2ccc(C(=O)Nc3cc([N+](=O)[O-])ccc3C)cc2)cc1, the “activity, negative = inhibition” value was -29.8%. CCCC(=O)Nc1c2c(nn1-c1ccc(C)cc1C)CSC2 was tested, and the AC50 was 8.91 µM (active). COc1ccc(-c2cc(C(F)(F)F)nc(NCc3cccnc3)n2)cc1 was tested, and the AC50 was 2.82 µM (active). O[C@]1(c2ccccc2)c2ccccc2NC2=NCCN21 was tested, and the “activity, negative = inhibition” value was 36.2% [at 11.4 µM]. With CCOc1ccc(CC(=O)Nc2sc(Cc3ccccc3)c(C)c2C(N)=O)cc1OCC the AC50 was 4.47 µM (active). For Cc1ccc(N2C(=O)CC(c3ccsc3)C3=C2CC(C)(C)CC3=O)cc1 (configuration not stated), the AC50 was 2.51 µM (active). With O=C(Nc1ccccc1)N1CC[C@@]2(CCCN(C(=O)c3cnccn3)C2)C1 the AC50 was “inactive”. c1cncc(-c2nccc(NCc3cccs3)n2)c1 was tested, and the AC50 was 7.94 µM (active). For Cc1nc2c3cnn(-c4ccc(C)c(C)c4)c3ncn2n1, the AC50 was 10 µM (active). CCOC(=O)c1c(NC(=O)Cn2nc([N+](=O)[O-])c(Br)c2C)sc2c1CCC(C)C2 (configuration not stated) was tested, and the AC50 was 8.91 µM (active). In the case of COc1ccc(NC(=O)CN(C)S(=O)(=O)c2ccc(Cl)cc2)c([N+](=O)[O-])c1, the AC50 is reported as 8.91 µM (active). In the case of CCN1C(=O)C(CC(=O)Nc2ccc(OC)cc2)N(Cc2cccnc2)C1=S (configuration not stated), the AC50 is reported as 1.26 µM (active). Cc1cnc(CNc2ccnc(-c3ccc(N(C)C)cc3)n2)cn1 was tested, and the “activity, negative = inhibition” value was -41.5%. In the case of COc1ccc(-n2c(=O)c(CCc3ccccc3)nc3cnc(N4CCN(C)CC4)nc32)cc1, the “activity, negative = inhibition” value is reported as -34.8%. In the case of COC(=O)[C@@]1(Cc2ccc(F)cc2)[C@H]2c3cc(C(=O)N4CCCC4)n(CCc4c[nH]c5ccccc45)c3C[C@H]2CN1C(=O)c1ccccc1, the AC50 is reported as 10 µM (active). For COC(=O)C(Cc1ccc(OC(=O)c2ccc(Cl)cc2)cc1)N1Cc2ccccc2C1=O (configuration not stated), the AC50 was 2.82 µM (active). For Cc1ccc(C(=O)NCCNc2ccc(Cl)cc2[N+](=O)[O-])o1, the AC50 was 7.94 µM (active). In the case of C=CCOC(=O)/C(=C\c1cccc2ccccc12)NC(=O)c1ccccc1, the AC50 is reported as 0.398 µM (active). CN(C)c1ccc(-c2cncnc2NCCN2CCOCC2)cc1 was tested, and the AC50 was 6.31 µM (active). In the case of Cc1ccc(C(C2C(=O)CC(C)(C)CC2=O)C2C(=O)CC(C)(C)CC2=O)s1, the AC50 is reported as 11.2 µM (active). For CN(C)Cc1ccccc1-c1cc(-n2ccnc2)ncn1, the AC50 was 25.1 µM (active). O=S(=O)(c1ccccc1)N1CCC[C@@]2(CCN(C(c3ccccc3)c3ccccc3)C2)C1 was tested, and the “activity, negative = inhibition” value was -11.9%. For COCCNC(=O)COc1ccc(Oc2ccccc2)cc1, the AC50 was 11.2 µM (active). In the case of Cc1c(C(=O)NN2CCN(C)CC2)cccc1[N+](=O)[O-], the “activity, negative = inhibition” value is reported as 12.7%. For COCC(=O)N1CCC2(CC1)CN(C(=O)Nc1cccc(F)c1)C2, the “activity, negative = inhibition” value was -7.41%. With N[C@H](Cc1ccc(Cl)cc1)C(=O)O the “activity, negative = inhibition” value was 7.86%. For Cn1c(N)c(N=Nc2ccc(S(N)(=O)=O)cc2)c(=O)n(C)c1=O, the “activity, negative = inhibition” value was 76% [at 11.4 µM]. For CCCCCn1c(CN2CCN(c3cc(Cl)ccc3C)CC2)nc2c1c(=O)[nH]c(=O)n2C, the AC50 was 3.55 µM (active). For O=C(O)CC[C@]1(C(=O)O)CCC(=O)c2ccccc21, the “activity, negative = inhibition” value was 22.5% [at 11.4 µM]. In the case of O=C(Nc1cnn(Cc2ccc(Cl)cc2Cl)c1)c1cc(-c2cccs2)on1, the AC50 is reported as 4.47 µM (active). In the case of COc1ccc2[nH]c(C(=O)c3ccccc3)cc2c1, the “activity, negative = inhibition” value is reported as -19.7%. For COC(=O)[C@@]1(Cc2ccc(F)cc2)[C@H]2c3cc(C(=O)N4CCCC4)n(CCc4ccc(OC)c(Br)c4)c3C[C@H]2CN1C(=O)c1ccccc1, the AC50 was 5.01 µM (active). With Oc1ccc(Cc2nccc3cc(O)c(O)cc23)cc1O the activity, negative = inhibition was -17.6% [at 11.4 µM]. In the case of COc1cc(/C=C\C(=O)N2CCC=CC2=O)cc(OC)c1OC, the activity, negative = inhibition is reported as -7.75% [at 25.6 µM]. In the case of N#CCSc1ncnc2c1cnn2CCO, the “activity, negative = inhibition” value is reported as -21.2%. In the case of Cc1ccc(-n2cc(C(=O)c3ccc4ccccc4c3O)cn2)cc1, the “activity, negative = inhibition” value is reported as -25%. c1ccc2c(c1)nnn2CN1CCOCC1 showed an activity, negative = inhibition of 22.7% [at 11.4 µM].
